# Data from ChEMBL document CHEMBL2218924, “A broad activity screen in support of a chemogenomic map for kinase signalling research and drug discovery” (Biochem J, 2013).
# Target: Homeodomain-interacting protein kinase 2 (Homo sapiens) (UniProt Q9H2X6)
# Details: at 1 µM
# Sequence of Homeodomain-interacting protein kinase 2 (Homo sapiens) (Q9H2X6 whole entry, looked up): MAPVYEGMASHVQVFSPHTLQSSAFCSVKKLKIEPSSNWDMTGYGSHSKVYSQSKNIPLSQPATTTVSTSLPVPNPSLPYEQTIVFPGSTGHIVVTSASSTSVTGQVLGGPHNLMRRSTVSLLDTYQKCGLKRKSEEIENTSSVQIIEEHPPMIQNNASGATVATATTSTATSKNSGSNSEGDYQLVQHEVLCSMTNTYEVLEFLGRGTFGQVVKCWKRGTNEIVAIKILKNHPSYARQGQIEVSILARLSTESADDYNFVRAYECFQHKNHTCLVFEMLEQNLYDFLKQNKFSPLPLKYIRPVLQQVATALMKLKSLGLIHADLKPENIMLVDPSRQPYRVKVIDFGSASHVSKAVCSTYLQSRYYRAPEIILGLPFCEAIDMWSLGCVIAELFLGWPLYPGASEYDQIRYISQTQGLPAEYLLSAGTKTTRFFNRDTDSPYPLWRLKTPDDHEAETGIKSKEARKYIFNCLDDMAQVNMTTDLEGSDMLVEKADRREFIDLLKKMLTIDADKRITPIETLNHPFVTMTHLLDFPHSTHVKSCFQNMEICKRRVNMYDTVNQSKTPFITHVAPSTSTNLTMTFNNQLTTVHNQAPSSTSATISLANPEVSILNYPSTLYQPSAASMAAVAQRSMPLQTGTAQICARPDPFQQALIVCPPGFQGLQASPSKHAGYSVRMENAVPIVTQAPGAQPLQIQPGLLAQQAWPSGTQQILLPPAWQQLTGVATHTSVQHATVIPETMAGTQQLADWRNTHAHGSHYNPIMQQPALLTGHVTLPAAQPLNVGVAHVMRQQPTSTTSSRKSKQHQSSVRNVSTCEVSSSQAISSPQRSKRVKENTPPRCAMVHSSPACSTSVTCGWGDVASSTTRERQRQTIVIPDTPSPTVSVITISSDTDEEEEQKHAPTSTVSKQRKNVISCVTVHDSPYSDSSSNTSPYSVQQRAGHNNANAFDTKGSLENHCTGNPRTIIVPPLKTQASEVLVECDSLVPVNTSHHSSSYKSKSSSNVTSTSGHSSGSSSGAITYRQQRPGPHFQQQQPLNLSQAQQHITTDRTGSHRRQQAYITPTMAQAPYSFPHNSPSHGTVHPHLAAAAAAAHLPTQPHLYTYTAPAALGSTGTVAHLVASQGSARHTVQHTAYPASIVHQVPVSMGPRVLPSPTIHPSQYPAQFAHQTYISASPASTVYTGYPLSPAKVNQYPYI
row,Compound,residual activity
1,Cn1c2ccccc2c2c3c(c4c5ccccc5n(CCC#N)c4c21)CNC3=O,20%
2,Nc1nc(Nc2ccc(S(N)(=O)=O)cc2)nn1C(=O)c1c(F)cccc1F,48%
3,O=C1NC(=O)C(c2c[nH]c3ccccc23)=C1c1c[nH]c2ccccc12,76%
4,CC(C)(C)n1nc(Cc2cccc3ccccc23)c2c(N)ncnc21,101%
5,Nc1ncnc2c1cnn2-c1ccccc1,101%
6,Oc1cccc(-c2nc(N3CCOCC3)c3oc4ncccc4c3n2)c1,84%
7,CC(C)c1nn(-c2c(Cl)cccc2Cl)c2nc(Cc3ccc(OCCO)cc3)[nH]c(=O)c12,99%
8,O=C(c1ccccc1)c1ccc(N2CCOCC2)cc1O,97%
9,O=C(c1cc2cc(O)ccc2[nH]1)c1cc2cc(O)ccc2[nH]1,83%
10,O=c1cc(N2CCOCC2)oc2c1ccc1ccccc12,70%
11,O=C(O)/C=C/c1cc(Br)c(Br)c(Br)c1Br,83%
12,O=C1NC(=O)c2c1c1c3ccccc3[nH]c1n1cncc21,30%
13,O=C1Nc2ccc(Cl)cc2/C1=C/c1cc(Cl)c(O)c(Cl)c1,76%
14,NC(=O)Nc1sc(-c2ccc(F)cc2)cc1C(N)=O,94%
15,COc1ccc2c(c1)c(C1=C(c3c[nH]c4ccccc34)C(=O)NC1=O)cn2CCCN(C)C,57%
16,Nc1ncnc2c1c(-c1ccc(Oc3ccccc3)cc1)cn2C1CCCC1,96%
17,CN(C)S(=O)(=O)c1ccc2c(c1)/C(=C/c1cc3c([nH]1)CCCC3)C(=O)N2,97%
18,CC(C)[C@H](CO)Nc1nc(Nc2cc(N)cc(Cl)c2)c2ncn(C(C)C)c2n1,86%
19,O=C(NC(NC(=S)Nc1ccc(F)c([N+](=O)[O-])c1)C(Cl)(Cl)Cl)C(c1ccccc1)c1ccccc1 (configuration not stated),104%
20,COc1cc2nccc(Oc3ccc(NC(=S)NC(=O)c4ccccc4C)cc3)c2cc1OC,100%
21,CCCC(=O)Oc1ccc2[nH]c(C(=O)c3cc4ccccc4[nH]3)cc2c1,102%
22,Cc1cc(C)c(/C=C2\C(=O)Nc3ccccc32)[nH]1,80%
23,O=C(CCCc1ccc(-c2ccccc2F)cc1)Nc1ccc(O)cc1,111%

# Target: Homeodomain-interacting protein kinase 2 (Homo sapiens) (UniProt Q9H2X6)
# Details: at 10 µM
row,Compound,residual activity
1,Cn1c2ccccc2c2c3c(c4c5ccccc5n(CCC#N)c4c21)CNC3=O,11%
2,CCCCc1c(-c2ccc(OC)cc2)[nH]c2nccnc12,90%
3,Nc1nc(Nc2ccc(S(N)(=O)=O)cc2)nn1C(=O)c1c(F)cccc1F,6%
4,O=C1NC(=O)C(c2c[nH]c3ccccc23)=C1c1c[nH]c2ccccc12,15%
5,CC(C)(C)n1nc(Cc2cccc3ccccc23)c2c(N)ncnc21,110%
6,Nc1ncnc2c1cnn2-c1ccccc1,95%
7,CCCCc1c(-c2ccc(O)cc2)[nH]c2nccnc12,62%
8,Oc1cccc(-c2nc(N3CCOCC3)c3oc4ncccc4c3n2)c1,89%
9,CC(C)c1nn(-c2c(Cl)cccc2Cl)c2nc(Cc3ccc(OCCO)cc3)[nH]c(=O)c12,89%
10,O=C(c1ccccc1)c1ccc(N2CCOCC2)cc1O,94%
11,O=C(c1cc2cc(O)ccc2[nH]1)c1cc2cc(O)ccc2[nH]1,28%
12,O=c1cc(N2CCOCC2)oc2c1ccc1ccccc12,22%
13,O=C(O)/C=C/c1cc(Br)c(Br)c(Br)c1Br,27%
14,O=C1NC(=O)c2c1c1c3ccccc3[nH]c1n1cncc21,13%
15,O=C1Nc2ccc(Cl)cc2/C1=C/c1cc(Cl)c(O)c(Cl)c1,22%
16,NC(=O)Nc1sc(-c2ccc(F)cc2)cc1C(N)=O,67%
17,COc1ccc2c(c1)c(C1=C(c3c[nH]c4ccccc34)C(=O)NC1=O)cn2CCCN(C)C,13%
18,Nc1ncnc2c1c(-c1ccc(Oc3ccccc3)cc1)cn2C1CCCC1,75%
19,CN(C)S(=O)(=O)c1ccc2c(c1)/C(=C/c1cc3c([nH]1)CCCC3)C(=O)N2,90%
20,CC(C)[C@H](CO)Nc1nc(Nc2cc(N)cc(Cl)c2)c2ncn(C(C)C)c2n1,32%
21,O=C(NC(NC(=S)Nc1ccc(F)c([N+](=O)[O-])c1)C(Cl)(Cl)Cl)C(c1ccccc1)c1ccccc1 (configuration not stated),77%
22,COc1cc2nccc(Oc3ccc(NC(=S)NC(=O)c4ccccc4C)cc3)c2cc1OC,91%
23,CCCC(=O)Oc1ccc2[nH]c(C(=O)c3cc4ccccc4[nH]3)cc2c1,100%
24,Cc1cc(C)c(/C=C2\C(=O)Nc3ccccc32)[nH]1,39%
25,O=C(CCCc1ccc(-c2ccccc2F)cc1)Nc1ccc(O)cc1,105%

# Target: Homeodomain-interacting protein kinase 3 (Homo sapiens) (UniProt Q9H422)
# Sequence (Q9H422 whole entry, looked up): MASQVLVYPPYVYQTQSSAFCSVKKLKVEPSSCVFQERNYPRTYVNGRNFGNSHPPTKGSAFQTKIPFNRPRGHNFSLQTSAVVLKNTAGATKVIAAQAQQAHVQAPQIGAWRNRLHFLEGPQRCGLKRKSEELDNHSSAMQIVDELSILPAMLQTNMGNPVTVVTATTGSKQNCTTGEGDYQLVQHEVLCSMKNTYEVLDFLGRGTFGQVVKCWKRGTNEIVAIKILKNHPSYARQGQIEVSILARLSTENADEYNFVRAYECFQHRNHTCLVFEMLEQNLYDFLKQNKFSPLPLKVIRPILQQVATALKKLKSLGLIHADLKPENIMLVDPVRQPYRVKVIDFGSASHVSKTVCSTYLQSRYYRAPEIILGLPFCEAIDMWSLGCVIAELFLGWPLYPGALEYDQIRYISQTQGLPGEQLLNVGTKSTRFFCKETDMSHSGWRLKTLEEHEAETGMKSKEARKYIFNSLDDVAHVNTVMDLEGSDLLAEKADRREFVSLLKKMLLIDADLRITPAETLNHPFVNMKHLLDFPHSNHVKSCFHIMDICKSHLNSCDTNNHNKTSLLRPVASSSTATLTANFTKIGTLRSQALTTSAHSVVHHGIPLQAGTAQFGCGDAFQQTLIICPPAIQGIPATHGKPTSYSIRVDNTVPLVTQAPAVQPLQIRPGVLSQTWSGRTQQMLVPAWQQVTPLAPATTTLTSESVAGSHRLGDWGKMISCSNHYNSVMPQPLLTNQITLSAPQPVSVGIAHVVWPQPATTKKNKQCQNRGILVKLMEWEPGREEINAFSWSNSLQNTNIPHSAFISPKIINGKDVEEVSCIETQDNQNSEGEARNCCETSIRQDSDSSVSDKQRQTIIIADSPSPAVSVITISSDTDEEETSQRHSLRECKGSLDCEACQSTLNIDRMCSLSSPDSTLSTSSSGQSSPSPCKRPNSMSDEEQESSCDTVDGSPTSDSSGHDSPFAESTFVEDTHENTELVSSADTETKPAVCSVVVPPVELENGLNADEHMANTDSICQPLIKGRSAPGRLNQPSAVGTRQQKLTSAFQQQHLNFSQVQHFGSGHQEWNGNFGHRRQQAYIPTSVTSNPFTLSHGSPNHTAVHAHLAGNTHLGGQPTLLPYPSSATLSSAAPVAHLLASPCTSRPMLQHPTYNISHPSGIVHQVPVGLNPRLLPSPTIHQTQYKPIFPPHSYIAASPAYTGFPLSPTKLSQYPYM
# Details: at 1 µM
row,Compound,residual activity
1,CCCCc1c(-c2ccc(OC)cc2)[nH]c2nccnc12,106%
2,CC(C)(C)n1nc(Cc2cccc3ccccc23)c2c(N)ncnc21,93%
3,Nc1ncnc2c1cnn2-c1ccccc1,99%
4,Oc1cccc(-c2nc(N3CCOCC3)c3oc4ncccc4c3n2)c1,93%
5,CC(C)c1nn(-c2c(Cl)cccc2Cl)c2nc(Cc3ccc(OCCO)cc3)[nH]c(=O)c12,107%
6,O=C(c1ccccc1)c1ccc(N2CCOCC2)cc1O,87%
7,O=C(c1cc2cc(O)ccc2[nH]1)c1cc2cc(O)ccc2[nH]1,76%
8,O=c1cc(N2CCOCC2)oc2c1ccc1ccccc12,71%
9,O=C(O)/C=C/c1cc(Br)c(Br)c(Br)c1Br,94%
10,O=C1NC(=O)c2c1c1c3ccccc3[nH]c1n1cncc21,61%
11,O=C1Nc2ccc(Cl)cc2/C1=C/c1cc(Cl)c(O)c(Cl)c1,79%
12,NC(=O)Nc1sc(-c2ccc(F)cc2)cc1C(N)=O,100%
13,COc1ccc2c(c1)c(C1=C(c3c[nH]c4ccccc34)C(=O)NC1=O)cn2CCCN(C)C,72%
14,Nc1ncnc2c1c(-c1ccc(Oc3ccccc3)cc1)cn2C1CCCC1,86%
15,CN(C)S(=O)(=O)c1ccc2c(c1)/C(=C/c1cc3c([nH]1)CCCC3)C(=O)N2,99%
16,O=C(NC(NC(=S)Nc1ccc(F)c([N+](=O)[O-])c1)C(Cl)(Cl)Cl)C(c1ccccc1)c1ccccc1 (configuration not stated),96%
17,COc1cc2nccc(Oc3ccc(NC(=S)NC(=O)c4ccccc4C)cc3)c2cc1OC,88%
18,CCCC(=O)Oc1ccc2[nH]c(C(=O)c3cc4ccccc4[nH]3)cc2c1,93%
19,O=C(CCCc1ccc(-c2ccccc2F)cc1)Nc1ccc(O)cc1,103%
